14 compounds from PubChem BioAssay (NCATS) can be followed below.

Inconclusive results are not listed. Values without a mark were called inactive. Calls of active or inactive are those of the source. Calls come from the whole dose curve; as a rule, active = well fitted cell-killing curve with a large enough effect; inconclusive = small, poorly fitted or top-dose-only effect, or effect the other way; inactive = no such curve, though single readings can be large or run the other way.

The term viability denotes a read-out of living cells in per cent, often relative to untreated cells.

Test [1] can be described thus: Quantitative High-Throughput drug screen in 47 multiple myeloma cell lines against the NCATS MIPE library collection: OCIMY7_PLB cell viability assay (AID 1918987). Note: nearly all actives have a fitted effect of over 65% in size. Note: potency is the fitted concentration of half-maximal effect. The conditions noted are these: OCI-MY7 myeloma viability, CellTiter-Glo ATP, 48 h; viability (% of DMSO): at 45.8 µM (top of the series). In a few lines:
(§1)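 Myeloma cells (500/well) treated with MIPE 4.0 compounds for 48 h at 37 °C, 5% CO2. Viability read as ATP via CellTiter-Glo luminescence after 5 min at RT; DMSO-only wells = 100%, media-only = 0% viability.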

Test [2] in a line: Quantitative High-Throughput drug screen in 47 multiple myeloma cell lines against the NCATS MIPE library collection: OCIMY5_PLB cell viability assay (AID 1918988). Note: nearly all actives have a fitted effect of over 65% in size. Note: potency is the fitted concentration of half-maximal effect. A digest of the protocol: as §1
The nature of test [3]: Quantitative High-Throughput drug screen in 47 multiple myeloma cell lines against the NCATS MIPE library collection: SKMM1_PLB cell viability assay (AID 1919863). Note: nearly all actives have a fitted effect of over 35% in size. Note: potency is the fitted concentration of half-maximal effect. The conditions noted are these: SKMM1 myeloma viability, CellTiter-Glo ATP, 48 h; viability: hits give low values. A digest of the protocol: as §1
(In ATP-based viability assays light output follows the ATP content of the culture.)

Test [4] in a line: Quantitative High-Throughput drug screen in 47 multiple myeloma cell lines against the NCATS MIPE library collection: U266_ATCC cell viability assay (AID 1919864). Note: nearly all actives have a fitted effect of over 35% in size. Note: potency is the fitted concentration of half-maximal effect. A digest of the protocol:
as §1

Test [5] is described as follows: Quantitative High-Throughput drug screen in 47 multiple myeloma cell lines against the NCATS MIPE library collection: XG6_PLB cell viability assay (AID 1919865). Note: nearly all actives have a fitted effect of over 40% in size. Note: potency is the fitted concentration of half-maximal effect. A digest of the protocol:
as §1

Test [6] can be described thus: Quantitative High-Throughput drug screen in 47 multiple myeloma cell lines against the NCATS MIPE library collection: RPMI8226_ATCC cell viability assay (AID 1919871). Note: nearly all actives have a fitted effect of over 30% in size. Note: potency is the fitted concentration of half-maximal effect. In a few lines:
as §1

The nature of test [7]: Quantitative High-Throughput drug screen in 47 multiple myeloma cell lines against the NCATS MIPE library collection: OPM2_DSMZ cell viability assay (AID 1919872). Note: nearly all actives have a fitted effect of over 30% in size. In a few lines:
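Viability readout: CellTiter-Glo luminescence following 5 min room-temperature incubation with reagent. Prior exposure: 48 h, 37C, humidified 5% CO2, 500 cells per well.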

Test [8] is described as follows: Quantitative High-Throughput drug screen in 47 multiple myeloma cell lines against the NCATS MIPE library collection: KMS11_JCRBsus cell viability assay (AID 1919873). Note: nearly all actives have a fitted effect of over 50% in size. Note: potency is the fitted concentration of half-maximal effect. In a few lines:
as §1

A short description of test [9]: Quantitative High-Throughput drug screen in 47 multiple myeloma cell lines against the NCATS MIPE library collection: KMS28BM_JCRB cell viability assay (AID 1919874). Note: nearly all actives have a fitted effect of over 35% in size. Note: potency is the fitted concentration of half-maximal effect. A digest of the protocol: as §1
Test [10] is described as follows: Quantitative High-Throughput drug screen in 47 multiple myeloma cell lines against the NCATS MIPE library collection: XG1_PLB cell viability assay (AID 1919866). Note: nearly all actives have a fitted effect of over 35% in size. Note: potency is the fitted concentration of half-maximal effect. In a few lines: as §1
Test [11] can be described thus: Quantitative High-Throughput drug screen in 47 multiple myeloma cell lines against the NCATS MIPE library collection: VP6_DJ cell viability assay (AID 1919867). Note: nearly all actives have a fitted effect of over 40% in size. Note: potency is the fitted concentration of half-maximal effect. In a few lines:
as §1

Test [12] is described as follows: Quantitative High-Throughput drug screen in 47 multiple myeloma cell lines against the NCATS MIPE library collection: PCM6_Riken cell viability assay (AID 1919870). Note: nearly all actives have a fitted effect of over 30% in size. Note: potency is the fitted concentration of half-maximal effect. In a few lines:
as §1

Test [13] is described as follows: Quantitative High-Throughput drug screen in 47 multiple myeloma cell lines against the NCATS MIPE library collection: OPM1_PLB cell viability assay (AID 1918989). Note: nearly all actives have a fitted effect of over 40% in size. Note: potency is the fitted concentration of half-maximal effect. In a few lines:
as §1

Test [14] is described as follows: Quantitative High-Throughput drug screen in 47 multiple myeloma cell lines against the NCATS MIPE library collection: PE2_PLB cell viability assay (AID 1919869). Note: nearly all actives have a fitted effect of over 35% in size. Note: potency is the fitted concentration of half-maximal effect. In a few lines: as §1
Test [15] can be described thus: Quantitative High-Throughput drug screen in 47 multiple myeloma cell lines against the NCATS MIPE library collection: UTMC2_PLB cell viability assay (AID 1919868). Note: nearly all actives have a fitted effect of over 55% in size. Note: potency is the fitted concentration of half-maximal effect. The conditions noted are these: CellTiter-Glo ATP luminescence, 48 h; viability (% of DMSO control): at 45.8 µM (top of the series). In a few lines: as §1

`CN1c2ccccc2C(=O)N2CCc3c([nH]c4ccccc34)C21` (centres undefined): the Potency was 20.9 µM (active) in test [1]; 16.6 µM (active) in test [4]; 14.8 µM (active) in test [5]; 2.96 µM (active) in [8]; 3.32 µM (active) in [9]. For the same compound, the Potency result in test [2], in [6] and in test [7] was “inactive” each time. Also, the viability in test [3] was 100%.
For the compound `CC(C)(C)c1[nH]cnc1C=c1[nH]c(=O)c(=Cc2ccccc2)[nH]c1=O`, the Potency entry in [10], in test [7] and in [8] was “inactive” throughout.
Take `CNC(=O)c1c(-c2ccc(F)cc2)oc2cc(N(CCO)S(C)(=O)=O)c(C3CC3)cc12`: the Potency in test [5] was 18.7 µM (active); in test [10], 20.9 µM (active).
For `N#CC1(c2cccc(C(=O)Nc3cc(Oc4ccc5nc(NC(=O)C6CC6)sc5n4)ccc3F)c2Cl)CC1`, the Potency is 2.96 µM (active) in [3]; 5.26 µM (active) in test [4]; 1.48 µM (active) in test [5]; 5.9 µM (active) in [11]; 14.8 µM (active) in [12]; 1.05 µM (active) in test [6]. In addition, in test [8], the Potency was 0.132 µM (active).
`COc1nccc(-c2c(-c3ccc(F)cc3)ncn2C2CCC(O)CC2)n1` (centres undefined): the Potency result in test [1] was “inactive”. Further, the Potency was 10.5 µM (active) in test [13]; 0.0296 µM (active) in [3]; 2.96 µM (active) in test [4]; 18.7 µM (active) in [14]; 1.18 µM (active) in [6]; 4.18 µM (active) in [8].
As to `CCNC(=O)c1noc(-c2cc(C(C)C)c(O)cc2O)c1-c1ccc(CN2CCOCC2)cc1`, the Potency was 0.0469 µM (active) in test [1]; 0.0833 µM (active) in [13]; 0.0332 µM (active) in test [4]; 0.132 µM (active) in test [5]; 0.0833 µM (active) in test [15]; 0.105 µM (active) in [14]. The Potency in [12] is 0.0526 µM (active); in test [8], 0.0235 µM (active); in [9] it was 0.0332 µM (active).
In the case of `C=CC[N+]1([C@H]2C[C@H]3[C@@H]4CC[C@H]5C[C@H](O)[C@@H](N6CCOCC6)C[C@]5(C)[C@@H]4CC[C@]3(C)[C@H]2OC(C)=O)CCCC1`, the Potency entry in test [1], in test [4], in [5], in test [15], in test [14] and in test [12] was “inactive” in each case. For the same compound, the Potency result in test [7], in test [8] and in [9] was “inactive” throughout.
As to `Cc1ccccc1C(C(=O)NC1CCCCC1)N(C(=O)CNc1ccc(C#N)cc1)c1cccc(F)c1` (centres undefined), the Potency result in test [1], in test [13], in test [5], in [10], in [11] and in test [14] was “inactive” in each case. Also, the Potency entry in test [7] is “inactive”. Also, the Potency in test [6] is 23.5 µM (active).
With `CN(C)c1nc(Cc2ccc(NC(=O)c3ccc(C(F)(F)F)cc3)cc2)nc(N(C)C)c1CC(=O)O`, the Potency entry in test [1], in [13], in [4], in test [10], in [14] and in test [8] was “inactive” throughout. Besides, the Potency result in [9] is “inactive”. Further, the viability in test [3] was 127%.
On to `CCC(=O)NCC[C@@H]1CCc2ccc3c(c21)CCO3`, for which, in [3], the viability was 137%. For the same compound, the Potency result in test [5], in [11], in [15], in test [14], in [6] and in [8] was “inactive” each time. Also, the Potency entry in test [9] is “inactive”.
On to `CC[C@@H]([C@H](C)O)n1ncn(-c2ccc(N3CCN(c4ccc(OCC5CO[C@@](Cn6cncn6)(c6ccc(F)cc6F)C5)cc4)CC3)cc2)c1=O` (some centres undefined), for which the Potency in test [2] is 18.7 µM (active); in [5] it was 20.9 µM (active); in [11], 23.5 µM (active); in test [14], 10.5 µM (active); in test [8] it was 11.8 µM (active). The Potency result in test [13] and in test [4] was “inactive” throughout.
Regarding `CCNC(=O)[C@H]1O[C@@H](n2cnc3c(N)nc(NCCc4ccc(CCC(=O)O)cc4)nc32)[C@H](O)[C@H]1O`, the Potency is 0.0662 µM (active) in test [2], 0.118 µM (active) in test [4] and 0.0469 µM (active) in [14]. For the same compound, the Potency result in test [13], in [10] and in test [8] was “inactive” throughout.
Take `CN(C)CCOc1cc(-c2cn[nH]c2)ccc1NC(=O)C1COc2ccccc2O1` (centres undefined): the viability in [3] was 131%. The Potency in test [10] is 2.35 µM (active); in test [15] it was 6.62 µM (active); in test [14], 16.6 µM (active); in test [12] it was 4.69 µM (active); in test [9], 5.9 µM (active). The Potency entry in test [6] is “inactive”.
With `C#CCN(C)CC1=Cc2ccccc2Oc2ccccc21`, the Potency in test [2] was 20.9 µM (active). The Potency result in test [13], in test [5], in test [10], in test [14], in [12] and in test [6] was “inactive” each time. For the same compound, the Potency entry in test [7] and in test [9] was “inactive” each time.
